Data as given in ChEMBL document CHEMBL1961873, “Compounds: GSK PKIS; Assays: Nanosyn kinase panel” (2012).
Several values for one entry are separate records, joined by “and”; a condition that tells them apart may be missing. Identical values can stand only once.

Tests used:
[1] = biological target: Death-associated protein kinase 1 (Homo sapiens) (UniProt P53355); conditions: at 1 µM;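 note: each value is a mean inhibition figure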
[2] = biological target: T1, Serine/threonine-protein kinase DCLK2 (Homo sapiens) (UniProt Q8N568); conditions: at 0.1 µM
T1 sequence (whole entry): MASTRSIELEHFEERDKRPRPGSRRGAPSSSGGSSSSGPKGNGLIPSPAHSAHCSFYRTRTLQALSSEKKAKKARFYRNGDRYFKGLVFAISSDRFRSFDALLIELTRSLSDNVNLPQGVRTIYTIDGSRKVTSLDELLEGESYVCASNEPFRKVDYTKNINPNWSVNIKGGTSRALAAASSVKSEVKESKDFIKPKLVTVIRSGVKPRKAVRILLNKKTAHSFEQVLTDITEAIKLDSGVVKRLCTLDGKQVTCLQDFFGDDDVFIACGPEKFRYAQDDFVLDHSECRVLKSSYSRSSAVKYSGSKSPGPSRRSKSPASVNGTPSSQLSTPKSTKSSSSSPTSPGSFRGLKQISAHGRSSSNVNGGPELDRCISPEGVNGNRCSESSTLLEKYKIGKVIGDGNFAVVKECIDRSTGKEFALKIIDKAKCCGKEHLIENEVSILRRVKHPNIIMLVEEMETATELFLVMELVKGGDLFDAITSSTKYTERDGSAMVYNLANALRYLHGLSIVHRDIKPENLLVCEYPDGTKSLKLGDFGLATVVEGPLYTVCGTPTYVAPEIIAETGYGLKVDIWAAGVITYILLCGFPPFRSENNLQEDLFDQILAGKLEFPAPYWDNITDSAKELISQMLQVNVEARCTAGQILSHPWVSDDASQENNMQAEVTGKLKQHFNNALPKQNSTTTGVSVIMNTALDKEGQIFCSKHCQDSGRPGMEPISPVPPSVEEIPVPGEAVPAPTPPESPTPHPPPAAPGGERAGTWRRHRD

[3] = biological target: T1, Serine/threonine-protein kinase DCLK2 (Homo sapiens); conditions: at 1 µM
[4] = biological target: MAP kinase-activated protein kinase 2 (Homo sapiens) (UniProt P49137); conditions: at 0.1 µM
[5] = biological target: MAP kinase-activated protein kinase 2 (Homo sapiens) (UniProt P49137); conditions: at 1 µM
[6] = biological target: MAP kinase-activated protein kinase 3 (Homo sapiens) (UniProt Q16644); conditions: at 0.1 µM
[7] = biological target: MAP kinase-activated protein kinase 3 (Homo sapiens) (UniProt Q16644); conditions: at 1 µM
[8] = biological target: Serine/threonine-protein kinase MARK1 (Homo sapiens) (UniProt Q9P0L2); conditions: at 0.1 µM
[9] = biological target: Serine/threonine-protein kinase MARK1 (Homo sapiens) (UniProt Q9P0L2); conditions: at 1 µM
[10] = biological target: MAP/microtubule affinity-regulating kinase 3 (Homo sapiens) (UniProt P27448); conditions: at 0.1 µM
[11] = biological target: MAP/microtubule affinity-regulating kinase 3 (Homo sapiens) (UniProt P27448); conditions: at 1 µM
[12] = biological target: T2, MAP/microtubule affinity-regulating kinase 4 (Homo sapiens) (UniProt Q96L34); conditions: at 0.1 µM
T2 sequence (whole entry): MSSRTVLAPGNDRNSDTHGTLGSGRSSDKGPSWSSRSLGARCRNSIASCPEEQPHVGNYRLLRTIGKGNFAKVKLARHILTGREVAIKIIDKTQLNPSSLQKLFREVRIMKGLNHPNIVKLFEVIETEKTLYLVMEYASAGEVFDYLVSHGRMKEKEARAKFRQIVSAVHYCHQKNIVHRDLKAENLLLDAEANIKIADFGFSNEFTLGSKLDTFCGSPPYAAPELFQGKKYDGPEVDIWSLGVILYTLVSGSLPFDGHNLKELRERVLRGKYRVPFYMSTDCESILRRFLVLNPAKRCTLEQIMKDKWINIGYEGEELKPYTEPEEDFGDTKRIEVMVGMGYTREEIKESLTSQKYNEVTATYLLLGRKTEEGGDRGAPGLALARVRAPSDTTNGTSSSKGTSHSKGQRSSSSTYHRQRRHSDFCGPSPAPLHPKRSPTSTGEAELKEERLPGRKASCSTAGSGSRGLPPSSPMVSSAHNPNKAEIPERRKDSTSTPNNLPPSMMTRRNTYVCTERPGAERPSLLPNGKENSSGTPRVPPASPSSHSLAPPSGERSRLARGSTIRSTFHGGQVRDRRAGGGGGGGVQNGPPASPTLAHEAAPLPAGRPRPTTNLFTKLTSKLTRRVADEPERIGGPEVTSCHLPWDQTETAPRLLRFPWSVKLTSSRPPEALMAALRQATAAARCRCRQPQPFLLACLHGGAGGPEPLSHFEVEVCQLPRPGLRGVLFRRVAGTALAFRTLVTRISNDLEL

[13] = biological target: T2, MAP/microtubule affinity-regulating kinase 4 (Homo sapiens); conditions: at 1 µM
[14] = biological target: Maternal embryonic leucine zipper kinase (Homo sapiens) (UniProt Q14680); conditions: at 0.1 µM
[15] = biological target: Maternal embryonic leucine zipper kinase (Homo sapiens) (UniProt Q14680); conditions: at 1 µM
[16] = biological target: MAP kinase-interacting serine/threonine-protein kinase 1 (Homo sapiens) (UniProt Q9BUB5); conditions: at 0.1 µM
[17] = biological target: MAP kinase-interacting serine/threonine-protein kinase 1 (Homo sapiens) (UniProt Q9BUB5); conditions: at 1 µM
[18] = biological target: MAP kinase-interacting serine/threonine-protein kinase 2 (Homo sapiens) (UniProt Q9HBH9); conditions: at 0.1 µM
[19] = biological target: MAP kinase-interacting serine/threonine-protein kinase 2 (Homo sapiens) (UniProt Q9HBH9); conditions: at 1 µM
[20] = biological target: Serine/threonine-protein kinase MARK2 (Homo sapiens) (UniProt Q7KZI7); conditions: at 0.1 µM;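 note: mean percent inhibition of PAR-1Balpha kinase activity, reported from the GSK PKIS screen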
Chain of Serine/threonine-protein kinase MARK2 (Homo sapiens) (Q7KZI7 whole entry): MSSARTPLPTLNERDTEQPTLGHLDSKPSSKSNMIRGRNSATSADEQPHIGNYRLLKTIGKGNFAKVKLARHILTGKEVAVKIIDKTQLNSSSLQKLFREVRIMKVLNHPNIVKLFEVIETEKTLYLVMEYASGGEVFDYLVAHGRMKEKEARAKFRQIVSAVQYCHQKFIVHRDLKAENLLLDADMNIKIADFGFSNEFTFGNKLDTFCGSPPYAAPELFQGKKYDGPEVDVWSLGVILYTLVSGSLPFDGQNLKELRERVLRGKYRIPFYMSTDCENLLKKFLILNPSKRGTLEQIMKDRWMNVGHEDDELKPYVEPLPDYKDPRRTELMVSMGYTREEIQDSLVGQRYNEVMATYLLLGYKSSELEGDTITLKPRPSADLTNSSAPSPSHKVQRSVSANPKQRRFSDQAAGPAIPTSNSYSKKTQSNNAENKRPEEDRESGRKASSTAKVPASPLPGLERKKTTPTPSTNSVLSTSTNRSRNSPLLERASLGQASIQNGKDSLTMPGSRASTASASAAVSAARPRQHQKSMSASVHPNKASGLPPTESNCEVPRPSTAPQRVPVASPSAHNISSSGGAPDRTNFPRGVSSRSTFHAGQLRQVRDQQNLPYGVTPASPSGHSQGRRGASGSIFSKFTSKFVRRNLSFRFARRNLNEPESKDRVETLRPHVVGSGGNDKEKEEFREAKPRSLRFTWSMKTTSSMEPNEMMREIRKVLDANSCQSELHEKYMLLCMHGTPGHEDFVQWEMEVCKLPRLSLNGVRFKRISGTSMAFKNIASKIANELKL

Chain of MAP/microtubule affinity-regulating kinase 3 (Homo sapiens) (P27448 whole entry, looked up): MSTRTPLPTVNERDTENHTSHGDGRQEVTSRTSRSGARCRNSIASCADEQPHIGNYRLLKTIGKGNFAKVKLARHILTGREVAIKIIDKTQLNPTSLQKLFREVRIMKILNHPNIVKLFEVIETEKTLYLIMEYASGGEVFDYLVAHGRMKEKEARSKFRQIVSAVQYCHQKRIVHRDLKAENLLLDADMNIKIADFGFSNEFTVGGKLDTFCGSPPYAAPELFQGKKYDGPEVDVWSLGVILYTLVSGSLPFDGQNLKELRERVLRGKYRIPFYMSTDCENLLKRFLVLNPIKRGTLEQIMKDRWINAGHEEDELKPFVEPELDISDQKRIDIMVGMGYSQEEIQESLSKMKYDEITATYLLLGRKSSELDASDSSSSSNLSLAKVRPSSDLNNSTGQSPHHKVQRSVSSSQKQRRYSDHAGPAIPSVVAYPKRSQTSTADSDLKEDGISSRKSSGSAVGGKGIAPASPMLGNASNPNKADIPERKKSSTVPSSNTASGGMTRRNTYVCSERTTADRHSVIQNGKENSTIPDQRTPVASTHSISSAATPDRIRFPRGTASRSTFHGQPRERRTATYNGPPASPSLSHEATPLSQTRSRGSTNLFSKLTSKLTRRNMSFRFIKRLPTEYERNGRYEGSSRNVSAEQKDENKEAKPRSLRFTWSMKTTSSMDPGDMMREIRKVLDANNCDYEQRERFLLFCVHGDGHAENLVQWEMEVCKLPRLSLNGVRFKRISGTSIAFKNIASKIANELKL
Chain of MAP kinase-activated protein kinase 2 (Homo sapiens) (P49137 whole entry, looked up): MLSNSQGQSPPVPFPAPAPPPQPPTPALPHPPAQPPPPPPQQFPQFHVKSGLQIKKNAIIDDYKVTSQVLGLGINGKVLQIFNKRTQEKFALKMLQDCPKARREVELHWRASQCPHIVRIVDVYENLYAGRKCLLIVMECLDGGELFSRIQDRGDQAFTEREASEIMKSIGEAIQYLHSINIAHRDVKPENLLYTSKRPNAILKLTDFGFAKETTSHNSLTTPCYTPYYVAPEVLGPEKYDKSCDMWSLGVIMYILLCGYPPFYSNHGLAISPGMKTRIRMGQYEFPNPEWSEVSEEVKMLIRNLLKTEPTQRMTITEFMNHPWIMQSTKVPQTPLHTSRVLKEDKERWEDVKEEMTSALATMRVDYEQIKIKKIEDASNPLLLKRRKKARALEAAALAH
Chain of MAP kinase-activated protein kinase 3 (Homo sapiens) (Q16644 whole entry, looked up): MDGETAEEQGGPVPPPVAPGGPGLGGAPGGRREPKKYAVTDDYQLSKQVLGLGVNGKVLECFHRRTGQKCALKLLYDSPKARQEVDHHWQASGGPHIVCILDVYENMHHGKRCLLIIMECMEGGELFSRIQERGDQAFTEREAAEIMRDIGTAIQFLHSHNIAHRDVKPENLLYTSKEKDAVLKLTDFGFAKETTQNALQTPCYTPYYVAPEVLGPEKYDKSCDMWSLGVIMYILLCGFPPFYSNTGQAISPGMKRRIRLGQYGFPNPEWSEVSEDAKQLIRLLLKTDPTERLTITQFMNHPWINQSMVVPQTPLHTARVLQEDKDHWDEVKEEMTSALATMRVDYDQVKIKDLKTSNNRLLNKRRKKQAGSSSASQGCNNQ
Chain of Death-associated protein kinase 1 (Homo sapiens) (P53355 whole entry, looked up): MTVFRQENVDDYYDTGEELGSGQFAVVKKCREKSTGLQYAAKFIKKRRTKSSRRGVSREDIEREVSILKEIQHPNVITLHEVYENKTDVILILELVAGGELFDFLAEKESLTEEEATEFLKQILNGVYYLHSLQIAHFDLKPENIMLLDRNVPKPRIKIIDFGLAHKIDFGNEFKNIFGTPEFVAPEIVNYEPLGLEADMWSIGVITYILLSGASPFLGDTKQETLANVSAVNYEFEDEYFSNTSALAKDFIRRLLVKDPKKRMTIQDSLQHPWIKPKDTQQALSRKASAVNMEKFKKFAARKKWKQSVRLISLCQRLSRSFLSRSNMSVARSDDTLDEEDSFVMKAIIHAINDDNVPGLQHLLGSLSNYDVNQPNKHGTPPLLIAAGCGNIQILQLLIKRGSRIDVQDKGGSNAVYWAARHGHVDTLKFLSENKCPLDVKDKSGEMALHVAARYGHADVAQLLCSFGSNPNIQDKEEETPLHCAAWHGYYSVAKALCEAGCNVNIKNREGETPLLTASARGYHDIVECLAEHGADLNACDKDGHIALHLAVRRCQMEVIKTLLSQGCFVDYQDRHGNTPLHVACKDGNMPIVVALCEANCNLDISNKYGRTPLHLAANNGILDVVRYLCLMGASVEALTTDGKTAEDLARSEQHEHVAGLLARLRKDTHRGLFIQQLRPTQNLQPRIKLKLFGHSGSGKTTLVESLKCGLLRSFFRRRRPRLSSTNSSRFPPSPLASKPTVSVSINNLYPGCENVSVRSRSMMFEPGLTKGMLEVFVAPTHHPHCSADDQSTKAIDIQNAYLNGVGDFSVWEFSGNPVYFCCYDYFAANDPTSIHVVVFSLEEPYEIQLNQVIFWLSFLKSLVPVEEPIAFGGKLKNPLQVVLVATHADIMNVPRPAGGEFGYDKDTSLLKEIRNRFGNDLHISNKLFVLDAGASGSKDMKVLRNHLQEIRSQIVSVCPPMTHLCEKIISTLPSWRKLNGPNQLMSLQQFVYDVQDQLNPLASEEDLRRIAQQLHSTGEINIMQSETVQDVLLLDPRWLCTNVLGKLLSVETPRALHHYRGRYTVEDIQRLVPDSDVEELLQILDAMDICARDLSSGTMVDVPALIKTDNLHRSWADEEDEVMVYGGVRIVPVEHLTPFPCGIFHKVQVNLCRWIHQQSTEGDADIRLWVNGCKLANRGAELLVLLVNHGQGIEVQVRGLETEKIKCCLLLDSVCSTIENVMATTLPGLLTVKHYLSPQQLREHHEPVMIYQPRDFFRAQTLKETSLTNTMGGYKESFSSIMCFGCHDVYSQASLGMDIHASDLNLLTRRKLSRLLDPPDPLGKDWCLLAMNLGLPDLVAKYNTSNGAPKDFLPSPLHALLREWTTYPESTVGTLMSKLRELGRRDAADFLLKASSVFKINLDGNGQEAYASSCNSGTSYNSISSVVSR
Chain of Serine/threonine-protein kinase MARK1 (Homo sapiens) (Q9P0L2 whole entry, looked up): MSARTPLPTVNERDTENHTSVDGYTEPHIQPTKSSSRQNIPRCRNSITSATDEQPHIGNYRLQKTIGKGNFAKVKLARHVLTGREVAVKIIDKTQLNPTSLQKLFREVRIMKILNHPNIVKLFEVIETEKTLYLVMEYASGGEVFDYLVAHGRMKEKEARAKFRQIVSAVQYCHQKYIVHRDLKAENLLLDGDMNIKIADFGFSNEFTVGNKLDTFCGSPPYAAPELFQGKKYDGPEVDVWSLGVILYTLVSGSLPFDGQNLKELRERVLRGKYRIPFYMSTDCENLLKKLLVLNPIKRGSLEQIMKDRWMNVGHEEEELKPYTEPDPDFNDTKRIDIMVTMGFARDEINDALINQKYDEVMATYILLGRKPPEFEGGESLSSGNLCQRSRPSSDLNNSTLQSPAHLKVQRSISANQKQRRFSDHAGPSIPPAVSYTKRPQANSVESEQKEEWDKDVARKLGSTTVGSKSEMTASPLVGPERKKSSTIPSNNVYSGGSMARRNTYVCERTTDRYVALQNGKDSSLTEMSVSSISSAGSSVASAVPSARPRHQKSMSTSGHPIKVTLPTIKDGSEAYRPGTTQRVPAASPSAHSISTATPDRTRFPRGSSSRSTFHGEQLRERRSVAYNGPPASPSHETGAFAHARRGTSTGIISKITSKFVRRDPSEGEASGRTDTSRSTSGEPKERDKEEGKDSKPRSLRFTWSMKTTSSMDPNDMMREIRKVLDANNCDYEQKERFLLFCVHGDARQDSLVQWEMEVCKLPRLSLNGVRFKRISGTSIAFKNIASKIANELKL
Chain of MAP kinase-interacting serine/threonine-protein kinase 2 (Homo sapiens) (Q9HBH9 whole entry, looked up): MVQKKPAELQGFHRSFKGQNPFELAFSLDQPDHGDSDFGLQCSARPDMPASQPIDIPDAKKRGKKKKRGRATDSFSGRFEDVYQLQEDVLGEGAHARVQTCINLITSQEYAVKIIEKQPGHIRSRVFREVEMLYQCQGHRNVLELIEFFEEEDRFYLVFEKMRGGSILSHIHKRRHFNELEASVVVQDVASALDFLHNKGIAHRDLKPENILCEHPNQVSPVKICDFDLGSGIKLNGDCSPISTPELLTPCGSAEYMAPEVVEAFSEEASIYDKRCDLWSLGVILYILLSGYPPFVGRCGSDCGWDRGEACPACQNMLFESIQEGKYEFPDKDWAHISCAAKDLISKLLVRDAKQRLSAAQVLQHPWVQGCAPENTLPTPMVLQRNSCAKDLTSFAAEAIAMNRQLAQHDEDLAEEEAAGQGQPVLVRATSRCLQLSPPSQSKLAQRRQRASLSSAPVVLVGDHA

SMILES | inhibition [1] | inhibition [2] | inhibition [3] | inhibition [4] | inhibition [5] | inhibition [6] | inhibition [7] | inhibition [8] | inhibition [9] | inhibition [10] | inhibition [11] | inhibition [12] | inhibition [13] | inhibition [14] | inhibition [15] | inhibition [16] | inhibition [17] | inhibition [18] | inhibition [19] | inhibition [20]
O=C(O[C@H]1CN[C@H](C#Cc2cc3ncnc(Nc4ccc5c(ccn5Cc5cc(F)ccc5F)c4)c3s2)C1)N1CCOCC1 | -3.4% | 1.07% | -1.18% | -0.3% | -1.2% | -1.09% | -1.03% | 4.09% | 3.3% | 1.37% | 1.49% | 2.82% | 0.75% | 5.51% | 5.23% | 2.17% | 5.94% | 1.3% | 1.83% | 0.88%
COc1cc(N2CCN(C(C)C)CC2)ccc1Nc1nc(Nc2cccc(F)c2C(=O)O)c2cc[nH]c2n1 | 2.32% | 0.91% | 1.63% | 2.14% | 1.32% | 4.39% | 4.68% | 3.19% | 8.61% | 4.95% | 4.97% | 1.88% | 5.09% | 2.86% | 7.68% | 3.1% | 5.88% | 1.57% | 5.1% | 1.11%
NS(=O)(=O)c1ccc(N/N=C2\C(=O)Nc3ccc(C(=O)NCc4ccncc4)cc32)cc1 | 4.92% | 3.49% | 0.04% | 2.73% | 3.71% | 4.05% | 2.16% | 7.5% | 40.7% | 4.2% | 34.4% | 4.76% | 33.7% | 49.6% | 90.6% | 2.18% | 10.9% | 1.66% | 6.27% | 0.88%
O=C(O[C@H]1CN[C@H](C#Cc2cc3ncnc(Nc4ccc(OCc5cccc(F)c5)c(Cl)c4)c3s2)C1)N1CCOCC1 | -0.32% | 0.93% | 0.57% | -0.11% | 0.31% | -0.64% | -0.5% | 6.71% | 5.07% | 1.14% | 10.1% | 1.79% | 0.94% | 3.76% | 4.67% | 4.6% | 11.4% | 5.13% | 13.2% | 6.4%
CN1CCN(Cc2ccc(-c3cc4ncnc(Nc5ccc(OCc6cccc(F)c6)c(Cl)c5)c4s3)o2)CC1 | 8.26% and 8.39% | -1.96% and 1.28% | -0.55% and 0.13% | 3.34% and 2.08% | 3.32% and 2.11% | 10.6% and 4.26% | 13% and 4.01% | 2.62% and 3.44% | 6.17% and 6% | 1.67% and 1.64% | 2.84% and 0.44% | 1.62% and 1.87% | 3.52% and 3.32% | 4.83% and 3.2% | 6.62% and 9.42% | 3.21% and 7.2% | 18.6% and 22% | -0.2% and 3.49% | 9.13% and 14.2% | 0.8% and 0.26%
CN(c1ccc(NC(=O)NCCN2CCOCC2)cc1)c1ccnc(Nc2ccc(CS(C)(=O)=O)cc2)n1 | 4.97% | 0.85% | 0.61% | 1.97% | 2.7% | 2.92% | 3.83% | 2.9% | 7.21% | 2.81% | 9.85% | 1.24% | 5.47% | 2.36% | 7.07% | 2.87% | 8.84% | 2.32% | 9.63% | 0.88%
